mHTT CaM bind: mutant huntingtin-calmodulin interaction inhibitors – biochemical, AlphaScreen, primary screen; P42858; AlphaScreen His-mHTT/GST-CaM binding, luminescence; inhibition, % at 15 µM; 190,000 tested, 3.6% active;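 further: 0% = both proteins with DMSO and 100% = one protein alone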
Target sequence (P42858 whole entry, looked up, stated change not applied): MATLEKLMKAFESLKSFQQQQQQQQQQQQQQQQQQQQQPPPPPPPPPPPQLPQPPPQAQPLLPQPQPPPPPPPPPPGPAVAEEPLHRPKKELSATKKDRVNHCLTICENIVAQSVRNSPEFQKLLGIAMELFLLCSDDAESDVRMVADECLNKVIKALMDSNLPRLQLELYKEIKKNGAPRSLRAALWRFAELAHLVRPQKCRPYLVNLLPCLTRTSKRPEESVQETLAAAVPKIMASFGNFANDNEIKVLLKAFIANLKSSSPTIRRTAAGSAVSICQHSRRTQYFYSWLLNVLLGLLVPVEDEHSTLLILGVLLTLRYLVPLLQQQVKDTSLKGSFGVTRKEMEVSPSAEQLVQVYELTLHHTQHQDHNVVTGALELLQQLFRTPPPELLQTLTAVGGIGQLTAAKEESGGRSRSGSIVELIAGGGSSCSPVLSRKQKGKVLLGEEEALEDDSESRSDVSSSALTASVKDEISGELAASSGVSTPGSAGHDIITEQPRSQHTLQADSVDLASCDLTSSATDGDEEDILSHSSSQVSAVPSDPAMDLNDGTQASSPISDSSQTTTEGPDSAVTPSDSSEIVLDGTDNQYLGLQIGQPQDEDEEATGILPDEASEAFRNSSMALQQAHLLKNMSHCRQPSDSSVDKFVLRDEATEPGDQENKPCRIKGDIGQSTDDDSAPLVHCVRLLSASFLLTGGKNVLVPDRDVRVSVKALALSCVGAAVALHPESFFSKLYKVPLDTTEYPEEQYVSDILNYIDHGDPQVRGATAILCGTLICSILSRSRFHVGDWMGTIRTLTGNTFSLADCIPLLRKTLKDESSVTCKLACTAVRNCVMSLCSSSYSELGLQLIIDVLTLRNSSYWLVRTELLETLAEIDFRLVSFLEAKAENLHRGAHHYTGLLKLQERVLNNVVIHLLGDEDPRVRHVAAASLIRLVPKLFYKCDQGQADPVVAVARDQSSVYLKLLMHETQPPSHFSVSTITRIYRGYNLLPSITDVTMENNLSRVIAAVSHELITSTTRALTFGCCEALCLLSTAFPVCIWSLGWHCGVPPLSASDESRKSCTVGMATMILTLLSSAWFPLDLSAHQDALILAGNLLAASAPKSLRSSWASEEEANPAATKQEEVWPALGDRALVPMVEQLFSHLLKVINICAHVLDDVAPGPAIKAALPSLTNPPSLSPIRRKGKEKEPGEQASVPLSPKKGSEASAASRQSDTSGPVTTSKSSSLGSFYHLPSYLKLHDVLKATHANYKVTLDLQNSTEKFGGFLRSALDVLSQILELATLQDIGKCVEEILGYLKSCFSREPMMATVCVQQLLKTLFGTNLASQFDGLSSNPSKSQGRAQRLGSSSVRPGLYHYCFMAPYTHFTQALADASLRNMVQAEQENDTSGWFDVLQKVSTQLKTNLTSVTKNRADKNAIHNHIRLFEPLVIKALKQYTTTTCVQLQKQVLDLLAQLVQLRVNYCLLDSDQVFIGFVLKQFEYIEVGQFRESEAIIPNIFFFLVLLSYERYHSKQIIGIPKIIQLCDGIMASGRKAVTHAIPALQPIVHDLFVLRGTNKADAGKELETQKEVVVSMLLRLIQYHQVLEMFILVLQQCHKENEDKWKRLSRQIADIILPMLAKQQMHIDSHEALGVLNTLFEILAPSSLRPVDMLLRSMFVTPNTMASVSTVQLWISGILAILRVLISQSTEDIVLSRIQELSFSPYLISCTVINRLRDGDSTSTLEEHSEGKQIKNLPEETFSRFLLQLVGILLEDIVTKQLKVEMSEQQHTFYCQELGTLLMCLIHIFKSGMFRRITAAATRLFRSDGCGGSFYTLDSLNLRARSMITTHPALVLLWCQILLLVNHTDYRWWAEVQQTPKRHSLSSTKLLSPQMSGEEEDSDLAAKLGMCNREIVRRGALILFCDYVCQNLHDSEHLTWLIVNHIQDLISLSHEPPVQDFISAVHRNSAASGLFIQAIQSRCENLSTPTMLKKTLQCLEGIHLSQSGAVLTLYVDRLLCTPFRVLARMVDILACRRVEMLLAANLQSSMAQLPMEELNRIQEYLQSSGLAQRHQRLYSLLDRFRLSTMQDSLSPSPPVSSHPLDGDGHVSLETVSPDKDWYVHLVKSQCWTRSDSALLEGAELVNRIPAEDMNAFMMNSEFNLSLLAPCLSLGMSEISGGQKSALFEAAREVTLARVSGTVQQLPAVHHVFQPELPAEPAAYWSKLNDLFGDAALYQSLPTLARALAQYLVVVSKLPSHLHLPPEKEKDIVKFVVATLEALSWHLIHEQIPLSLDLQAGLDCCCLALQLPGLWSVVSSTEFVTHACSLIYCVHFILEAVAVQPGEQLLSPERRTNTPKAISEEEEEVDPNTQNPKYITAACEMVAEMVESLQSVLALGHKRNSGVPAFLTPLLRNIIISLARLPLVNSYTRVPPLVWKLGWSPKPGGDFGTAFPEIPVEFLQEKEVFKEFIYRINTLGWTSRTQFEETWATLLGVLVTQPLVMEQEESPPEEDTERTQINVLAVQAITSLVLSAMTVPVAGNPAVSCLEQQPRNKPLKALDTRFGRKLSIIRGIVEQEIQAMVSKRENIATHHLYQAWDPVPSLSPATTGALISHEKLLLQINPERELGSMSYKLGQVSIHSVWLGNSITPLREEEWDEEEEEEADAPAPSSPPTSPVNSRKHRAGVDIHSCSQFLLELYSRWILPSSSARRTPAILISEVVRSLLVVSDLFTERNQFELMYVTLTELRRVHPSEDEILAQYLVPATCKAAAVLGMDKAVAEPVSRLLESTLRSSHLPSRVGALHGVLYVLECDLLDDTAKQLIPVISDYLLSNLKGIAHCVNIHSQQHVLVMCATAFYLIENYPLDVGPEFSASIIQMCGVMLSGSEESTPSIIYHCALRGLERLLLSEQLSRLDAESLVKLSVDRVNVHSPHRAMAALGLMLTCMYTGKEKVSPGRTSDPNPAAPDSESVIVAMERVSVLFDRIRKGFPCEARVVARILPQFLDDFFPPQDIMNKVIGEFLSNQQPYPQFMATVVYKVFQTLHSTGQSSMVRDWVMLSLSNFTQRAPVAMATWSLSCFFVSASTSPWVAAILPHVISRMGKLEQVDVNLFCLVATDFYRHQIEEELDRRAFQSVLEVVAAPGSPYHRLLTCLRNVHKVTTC
Pf apPOL block: Pf-apPOL inhibitors, biochemical, fluorescence; 210,000 tested, 0.25% active; Recombinant Pf-apPOL, molecular beacon fluorescence, 1.5 h; Plasmodium falciparum apicoplast DNA polymerase (apPOL); inhibition, % at 10 µM
Active calls of the source: *; i = inactive; . = no result given. A selection: hits, their analogues and other compounds. The true share with any hit is near 3.5%. No stated cut-off is given here; in the data, active means inhibition above about 50%; inactive means the rest.

SMILES	mHTT CaM bind	Pf apPOL block
CCOc1ccccc1C1CC(c2ccc(Br)cc2)Nc2nc(N)nn21 (stereo unspecified)	99*	0
CC(C)Cn1cc(C(=O)NCCC2=CCCCC2)c2c3ccccc3n(C)c2c1=O	-4	-3
CS(=O)(=O)N1CCC(CNC(=O)C(=O)Nc2cc(Cl)ccc2C#N)CC1	-6	4
COC(=O)c1cccc(NC(=O)c2nc(C)oc2C)c1	-8	-2
Cc1cc([N+](=O)[O-])ccc1NC(=O)CN1C(=O)c2ccccc2S1(=O)=O	1	5
COc1ccc(C2=NN3C(C2)c2cccc(OC)c2OC32CCCCC2)cc1OC (stereo unspecified)	52*	-10
Cc1ccnc(NC(c2cccnc2)c2ccc3cccnc3c2O)c1 (stereo unspecified)	100*	4
Cc1nn(CCCC(=O)Nc2cccnc2Cl)c(C)c1[N+](=O)[O-]	5	1
O=C(/C=C/c1ccccc1)O/N=C1\CCCc2oc3c(c21)CCCC3	i	-5
CCOc1cc2c(cc1OCC)C1C(C(=O)NCc3cccnc3)c3ccccc3C(=O)N1CC2 (stereo unspecified)	0	-4
Cc1ccc2c(c1)c1c(n2CC(O)CNC2CCCCC2)C(=O)CCC1 (stereo unspecified)	-6	-12
CC(=O)NC(c1ccco1)c1ccc2cccnc2c1O (stereo unspecified)	100*	-2
O=C(Cc1nc(-c2ccccn2)n[nH]1)Nc1cc(F)ccc1F	95*	-9
CCn1ccc2oc(C)c(C(=O)N3CCN(c4ccc(Cl)cc4)CC3)c2c1=O	37	-5
COc1cccc(C(=O)N2CCc3c(c(C(=O)NCc4ccc5c(c4)OCO5)nn3C)C2)c1	51*	-2
O=C(Nc1cc(Cl)cc(Cl)c1)c1ccc(Br)o1	-7	-126
O=C(Nc1ccc(Br)cc1)c1nc[nH]c1C(=O)O	80*	-3
CCN(CC)c1ccc(Nc2nc(-c3ccc(OC)cc3)cs2)cc1	80*	-2
CCc1cc(-c2n[nH]c(C)c2Oc2ccc(F)cc2)c(O)cc1O	100*	8
O=C(NCc1ccccc1)NCC(O)c1ccc(C(F)(F)F)cc1 (stereo unspecified)	-10	-33
Cn1nc(C(=O)NCc2ccc3c(c2)OCO3)c2c1CCN(C(=O)c1ccc(F)cc1)C2	51*	-14
Cc1cc2c3c(c1)C(C)CC(C)(C)N3C(=O)C2=O (stereo unspecified)	17	0
CCOC(=O)C1Oc2ccccc2C(C(=O)OC)=C1C(=O)OC (stereo unspecified)	3	-7
C[C@@H](c1ccccc1)N1C[C@H](COCc2ccccc2)Oc2cc(N3CCC[C@H]3CO)ccc2S1(=O)=O	47	-7
COc1ccc2oc(=O)c(-c3csc(Nc4cccc(F)c4)n3)cc2c1	3	4
SMILES	mHTT CaM bind	Pf apPOL block
Cc1cc(C(=O)N2CC(c3nc4ccccc4[nH]3)C2)no1	-10	-2
Cc1ccc(C)c(NC(NC(=O)c2cc([N+](=O)[O-])cc([N+](=O)[O-])c2)C(Cl)(Cl)Cl)c1 (stereo unspecified)	70*	2
Cc1ccc(N(C)NC(=O)NC(=O)c2c(F)cccc2Cl)nn1	.	0
CCOc1ccc(N2CC(C(=O)NC3CC4CCC3C4)CC2=O)cc1 (stereo unspecified)	-3	-3
COc1ccc(C(Nc2ccccn2)c2ccc3cccnc3c2O)cc1OC (stereo unspecified)	100*	-4
C/C(Nc1ccc(Br)cc1)=C(/C#N)C(N)=O	-5	-1
COc1ccc(C2C=C(c3ccc(F)cc3)Nc3nnnn32)c(OC)c1 (stereo unspecified)	4	-6
N#CC1=C(N)Oc2c(C=Nc3ccccc3)ccc(O)c2C1c1ccc([N+](=O)[O-])cc1 (stereo unspecified)	35	3
CC(NC(=O)c1nnn(-c2ccc(F)cc2)c1-c1ccncc1)c1ccccc1 (stereo unspecified)	-6	0
CC1CCCN(CC2CCN(S(=O)(=O)c3ccccc3)CC2)C1 (stereo unspecified)	3	2
O=C(Nc1cccc2ccc(-n3ccnc3)nc12)c1ccc2c(c1)OCO2	-10	0
COc1ccccc1C1CC(c2ccccc2F)=NN1C(=O)CN1CCCCC1 (stereo unspecified)	26	-3
O=S(=O)(c1ccc(-c2csc(=Nc3ccccc3)n2CCCO)cc1)N1CCCCC1	51*	0
COc1cc(SC)ccc1C(=O)Nc1nnc(C(C)(C)C)s1	5	-2
O=C1c2ccccc2C(=O)c2c1oc1c3c(ccc21)OCN(Cc1ccccc1)C3	11	14
Cc1ccc(N(CC(=O)Nc2ccc(F)cc2)S(C)(=O)=O)c(C)c1	5	74*
Cc1cc(C(=O)O[C@H]2[C@H](Cc3ccccc3)NS(=O)(=O)[C@H]3C[C@@H]4C=C[C@]23O4)ccc1[N+](=O)[O-]	17	-8
CC(=O)Nc1ccc(S(=O)(=O)N2CCC(c3nc4cccnc4n3C)C2)cc1 (stereo unspecified)	-1	-6
COc1ccc(C)cc1NCc1ccccc1[N+](=O)[O-]	77*	-2
O=C(Cc1cccc(F)c1)N1CCC2(CC1)Nc1ccccc1-n1cccc12	59*	1
COc1ccc(C2CC(c3cc(Cl)ccc3O)=NN2)cc1OC (stereo unspecified)	74*	-3

High-throughput results as filed in PubChem BioAssay.
